From PubChem BioAssay (Tox21) come the findings set out here.

Structures are written as SMILES. Results filed as inconclusive are left out. Entries that show only a call come without a potency. The source made the active and inactive calls. Calls come from the whole dose curve; as a rule, active = well fitted inhibition curve with a large enough effect in the signal ratio in the repeat runs (not every such curve was filed as active); inconclusive = weak or mixed curves, or effect the other way; inactive = flat fitted curve, though single readings scatter; the % refers to the signal ratio.
Potency is the fitted concentration of half-maximal effect.

The test is described as follows: cAMP Responsive Elements (CRE) small molecule antagonists, cell-based qHTS assay (AID 1963591). The conditions noted are these: CRE-bla HEK293T, beta-lactamase FRET ratio; series mostly up to 92.4 µM. From the text:
U.S. Tox21 Program National Center for Advancing Translational Sciences [NCATS] Division of Preclinical Innovation [DPI] U.S. Environmental Protection Agency [EPA] National Institutes of Environmental Health Sciences [NIEHS] National Toxicology Program [NTP] U.S. Food and Drug Administration [FDA] Tox21 Assay Overview: CREB (cyclic-AMP Responsive Element Binding Protein) is a cellular transcription factor. It binds to certain DNA sequences called cAMP Responsive Elements (CRE) and regulates the transcription of the genes. […] This cell line can be used to find agonists/antagonists of the cyclic AMP signaling pathway. The activation of the report gene under culture conditions can be detected by fluorescence intensity. This cell line has been used to screen the Tox21 10K compound library to […].
Tox21 Assay Protocol Summary: CRE-bla Hek 293T cells were suspended in assay medium (DMEM containing 10% dialyzed FBS, 0.1 mM NEAA, 1 mM sodium pyruvate and 25 mM HEPES) and dispensed at 2,000 cells/4 uL /well into 1536-well black wall/clear bottom plates using a Multidrop Combi (ThermoFisher Scientific, Waltham, MA) dispenser. After the assay plates were incubated at 37 C/5% CO2 for 18 hrs, 23 nL of compounds dissolved in DMSO, positive controls or DMSO only was transferred to the assay plate by a pintool workstation (Kalypsys, San Diego, CA), followed by addition of 1 […] uL of 1.25uM NKH477 (0.25 uM as final concentration) in assay medium using a Flying Reagent Dispenser (Aurora Discovery, San Diego, CA). The plates were incubated at 37 C and 5% CO2 for 3 hrs. Then 1 uL of LiveBLAzer B/G FRET substrate (Invitrogen, Carlsbad, CA) was added to each well using Bioraptr Flying Reagent Dispenser (FRD, Aurora Discovery, San Diego, CA). The plates were incubated at room temperature for 2 h.
For orientation: Quantitative high-throughput screening tests each substance at several concentrations.
As to `CCCN(CC1CC1)c1c([N+](=O)[O-])cc(C(F)(F)F)cc1[N+](=O)[O-]`, the Potency result was “inactive”.

Turning to `CCCSC(=O)N(CCC)CCC`, the Potency result is “inactive”.

`NNC(=O)c1cccnc1`: the Potency entry is “inactive”.

Consider `O=C(O)c1cccc(Cl)c1`, for which the Potency result is “inactive”.

As to `O=C(N/N=C/c1ccc([N+](=O)[O-])o1)c1cc([N+](=O)[O-])cc([N+](=O)[O-])c1O`, the Potency entry is “inactive”.

In the case of `CCOc1ccc(C(C)(C)COCc2cccc(Oc3ccccc3)c2)cc1`, the Potency entry is “inactive”.

Regarding `CCN[C@H](C)Cc1cccc(C(F)(F)F)c1`, the Potency entry is “inactive”.

Take `c1ccc2c(c1)CCNC2`: the Potency result was “inactive”.

For the compound `CCOc1nc(C(Cl)(Cl)Cl)ns1`, the Potency entry was “inactive”.

As for `CCC[CH2][Sn]([CH2]CCC)([O]C(C)=O)[O]C(C)=O`, the Potency entry is “inactive”.

For `CC#Cc1cc(C)nc(Nc2ccccc2)n1`, the Potency result was “inactive”.

As for `O=C1OC(=O)C2C1C1(Cl)C(Cl)=C(Cl)C2(Cl)C1(Cl)Cl` (stereo not given), the Potency entry was “inactive”.

In the case of `C=CCC1(C(C)CC)C(=O)NC(=O)NC1=O` (stereo not given), the Potency entry was “inactive”.

Take `CCN(CC)CCc1c[nH]c2ccccc12`: the Potency entry was “inactive”.

As to `COc1cc(OC)nc(NC(=O)NS(=O)(=O)c2ncccc2OCC(F)(F)F)n1`, the Potency result is “inactive”.

As to `Clc1cc(C(Cl)(Cl)Cl)cnc1Cl`, the Potency result is “inactive”.

Turning to `CC(=O)c1ccc(-c2ccccc2)cc1`, the Potency result was “inactive”.

For the compound `COP(=S)(OC)Oc1c(Cl)cc(C)cc1Cl`, the Potency result is “inactive”.

Regarding `O=S(=O)(C(Cl)(Cl)Cl)C(Cl)(Cl)Cl`, the Potency entry was “inactive”.

As for `COc1cc(CC#N)cc(OC)c1OC`, the Potency entry is “inactive”.

For `Clc1ccccc1`, the Potency result is “inactive”.

In the case of `CCC(C)(C)c1cc(-n2nc3ccccc3n2)c(O)c(C(C)(C)CC)c1`, the Potency result is “inactive”.

As for `CCCCc1ccc(O)cc1`, the Potency entry was “inactive”.

For `CN(C)CCc1c[nH]c2ccccc12`, the Potency entry was “inactive”.

In the case of `O=Cc1ccc2c(c1)OCO2`, the Potency result is “inactive”.

As for `CC(C)COP(=O)(OCC(C)C)OCC(C)C`, the Potency entry was “inactive”.

Consider `CCCCN(CCCC)C(=S)[S-].CCCCN(CCCC)C(=S)[S-].[Zn+2]`, for which the Potency was 21.7 µM (active).

As for `CCSC(C)CC1CC(=O)C(/C(CC)=N/OC/C=C/Cl)=C(O)C1` (stereo not given), the Potency result is “inactive”.

Regarding `O=C(O)c1ccccc1C(=O)Nc1cccc2ccccc12`, the Potency result is “inactive”.

As to `CCSC(=O)Cl`, the Potency entry is “inactive”.

For the compound `CCOP(=O)(SC(C)CC)N1CCSC1=O` (stereo not given), the Potency result is “inactive”.

As to `CCCCn1cc[n+](C)c1.[Cl][Fe-]([Cl])([Cl])[Cl]`, the Potency result was “inactive”.

For `CCCN(CCC)c1c([N+](=O)[O-])cc(C(F)(F)F)cc1[N+](=O)[O-]`, the Potency result is “inactive”.

Consider `O=[N+]([O-])c1cccc(CCl)c1`, for which the Potency entry was “inactive”.

For `Cc1cc(C)cc(OP(=O)(Oc2cc(C)cc(C)c2)Oc2cc(C)cc(C)c2)c1`, the Potency result is “inactive”.

On to `CN1CCc2cc(Cl)c(O)cc2[C@H]2c3ccccc3CC[C@@H]21`, for which the Potency result was “inactive”.

Consider `O=c1[nH]oc2c1CCNC2`, for which the Potency result was “inactive”.

For `CC[C@H](O)C(C[C@H](C)N(C)C)(c1ccccc1)c1ccccc1`, the Potency result is “inactive”.

In the case of `NC(=O)C(Cl)Cl`, the Potency result is “inactive”.

As for `CC(=O)OC(c1ccccc1)C(Cl)(Cl)Cl` (stereo not given), the Potency result was “inactive”.
